Data reported in PubChem BioAssay (NCATS).
“And” between values parts separate entries of the source, which are not always exact repeats. Identical values can stand only once. Records with an inconclusive call do not appear. Where a call stands in place of a potency, no number is given. Values without a mark were called inactive. The source made the active and inactive calls. Calls follow the shape of the dose curve; as a rule, active = well fitted cell-killing curve with a large enough effect; inconclusive = small, poorly fitted or top-dose-only effect; inactive = flat fitted curve, though single readings scatter.

Assay: qHTS of pediatric cancer cell lines to identify multiple opportunities for drug repurposing: Primary screen for BT-12 cells (AID 1347101); also: nearly all actives have a fitted effect of over 25% in size
Conditions: BT-12 viability, CellTiter-Glo luminescence, 48 h; series mostly up to 57.3 µM; activity change, negative = cytotoxic: at the top concentration
From the text: Drug repurposing or repositioning has been offered as a strategy for drug development in oncology programs. This approach has special potential for childhood cancers and other rare or orphan diseases, where the expected return on new drug development has been a disincentive to pharmaceuticals.
In this project we exploit the poly-pharmacology of drugs to discover new indications via phenotypic screening of a panel of 19 well-characterized cell lines derived from solid tumors seen in children and adolescents. The goal is to identify approved drugs with previously unrecognized anticancer properties that has the potential to reveal new mechanisms and biological processes involved in carcinogenesis or drug resistance. We employed a titration-based paradigm (quantitative high-throughput screening or qHTS), where all compounds were tested at multiple concentrations for their effect on cell viability. Concentration-response curves (CRCs) were derived directly from the primary screen, and both potency and efficacy values were used to identify compounds with robust bioactivity profiles. We screened the NIH Chemical Genomics Center (NCGC) Pharmaceutical Collection (NPC) and Mechanism Interrogation Plate (MIPE) small molecule collections of approved and investigational compounds against these cell lines; and measured metabolically active cells after 48 hours of compound treatment as a proxy for cell viability.
Assay Submitter: Nathalia J. Martinez, National Center for Advancing Translational Sciences, National Institutes of Health, Rockville, MD, USA; email: natalia.martinez@nih.gov
[1] Shen, M et al. Quantitative high-throughput phenotypic screening of pediatric cancer cell lines identifies multiple opportunities for drug repurposing. Oncotarget 2017 Dec 19;9(4):4758-4772. PMID 29435139.
The cells were obtained from University of North Carolina (UNC), Pediatric Preclinical Testing Program (PPT), and Coriell Institute (CI).
qHTS cell viability assay:
Cells were assayed in growth media at a density of 500-1,000 cells/well. Five microliters of cells were dispensed into 1,536-well, white, solid-bottom, TC-treated plates (Greiner Bio One) using a multidrop dispenser and incubated at 37 degrees C, 5% CO2, under a humidified atmosphere for 5 hours. Twenty-three nanoliters of compounds and controls (neutral control DMSO or positive control bortezomib at final concentration of 2.3 µM) were subsequently transferred by Kalypsys pintool. For primary screens, the MIPE collection was tested at 11-point dilutions (final concentrations range from 0.78 nM to 46 µM) and the NPC collection at 8-point dilutions (final concentrations range from 0.59 nM to 46 µM). Compounds tested in follow-up screens were assayed at 11-point dilutions. Cells were incubated for 48 hours, followed by addition of 3 µL of CellTiter-Glo (Promega). After a 15 min incubation at room temperature, samples were analyzed for luminescence intensity using a ViewLux High-throughput CCD imager equipped with clear filters.
Potency is read from the fitted curve at half-maximal effect.

Structure (SMILES)	Potency	activity change, negative = cytotoxic
Cn1c(=O)c2c(ncn2C)n(C)c1=O	inactive	
NCCS(=O)(=O)O	inactive	
COc1ccccc1OCC(O)CN1CCN(CC(=O)Nc2c(C)cccc2C)CC1 (stereo not given)		11.5%
COC(=O)Nc1nc2ccc(C(=O)c3cccs3)cc2[nH]1	19.3 nM (active) and 347 nM (active)	
CC1(C)O[C@H]2CC(=O)OC[C@]23[C@H]2CC[C@@]4(C)[C@H](c5ccoc5)OC(=O)[C@H]5O[C@]54[C@]2(C)C(=O)C[C@@H]13	inactive	
NC12CC3CC(CC(C3)C1)C2		4.77%
Nc1nnc(-c2cccc(Cl)c2Cl)c(N)n1	inactive	
Cc1ccc(-c2cc(C(F)(F)F)nn2-c2ccc(S(N)(=O)=O)cc2)cc1		0.588%
CN(C)c1nc(N(C)C)nc(N(C)C)n1	inactive	
CCCCc1oc2ccccc2c1C(=O)c1cc(I)c(OCCN(CC)CC)c(I)c1	4.32 µM (active) and 21.9 µM (active)	
CC12CC3CC(C)(C1)CC(N)(C3)C2	inactive	
CN(CCOc1ccc(NS(C)(=O)=O)cc1)CCc1ccc(NS(C)(=O)=O)cc1	inactive	
Cc1cn([C@H]2C[C@H](N=[N+]=[N-])[C@@H](CO)O2)c(=O)[nH]c1=O		0.813%
CN1CCN2c3ccccc3Cc3ccccc3C2C1 (stereo not given)		-13.7%
O=C(c1ccc(F)cc1)C1CCN(CCn2c(=O)[nH]c3ccccc3c2=O)CC1		11.8%
COc1ccc(C2CNC(=O)C2)cc1OC1CCCC1 (stereo not given)	inactive	
Cc1ccc(C(=O)Nc2ccc(S(=O)(=O)O)c3cc(S(=O)(=O)O)cc(S(=O)(=O)O)c23)cc1NC(=O)c1cccc(NC(=O)Nc2cccc(C(=O)Nc3cc(C(=O)Nc4ccc(S(=O)(=O)O)c5cc(S(=O)(=O)O)cc(S(=O)(=O)O)c45)ccc3C)c2)c1	inactive	
Nc1ccn([C@H]2CC[C@@H](CO)O2)c(=O)n1	inactive	
O=C1Cc2cc(CCN3CCN(c4nsc5ccccc45)CC3)c(Cl)cc2N1		-8.96%
CC(=O)OCC(CCn1cnc2cnc(N)nc21)COC(C)=O	inactive	

Structure (SMILES)	Potency	activity change, negative = cytotoxic
Nc1c2c(nc3ccccc13)CCCC2	inactive	
CC[C@@]1(O)C(=O)OCc2c1cc1n(c2=O)Cc2cc3c(CN(C)C)c(O)ccc3nc2-1	309 nM (active) and 1.37 µM (active)	
O=C1c2c(O)ccc(O)c2C(=O)c2c(NCCNCCO)ccc(NCCNCCO)c21	1.72 µM (active) and 490 nM (active)	
Cc1cn([C@H]2C=C[C@@H](CO)O2)c(=O)[nH]c1=O	inactive	
COc1cc2nc(N3CCN(C(=O)c4ccco4)CC3)nc(N)c2cc1OC	9.53 µM (active)	
Clc1ccc(C(c2ccccc2Cl)C(Cl)Cl)cc1 (stereo not given)		-6.18%
Cn1c(=O)c2[nH]cnc2n(C)c1=O	inactive	
COc1ccc2c(c1)c(CC(=O)O)c(C)n2C(=O)c1ccc(Cl)cc1	inactive	
NC(=O)OCC(COC(N)=O)c1ccccc1	inactive	
CN(Cc1cnc2nc(N)nc(N)c2n1)c1ccc(C(=O)N[C@@H](CCC(=O)O)C(=O)O)cc1	0.0062 µM (active)	
CN1CCC(=C2c3ccccc3CC(=O)c3sccc32)CC1	inactive	
Cc1cc(C(C)(C)C)c(O)c(C)c1CC1=NCCN1	inactive	
COc1ccccc1N1CCN(CC(O)COc2cccc3ccccc23)CC1 (stereo not given)		-7.76%
COc1cc2c(c(OC)c1OC)-c1ccc(OC)c(=O)cc1[C@@H](NC(C)=O)CC2	11 nM (active) and 1 nM (active)	
NCCc1cnc[nH]1	inactive	
CCOC(=O)Nc1ccc(NCc2ccc(F)cc2)nc1N	inactive	
O=C(C1CCCCC1)N1CC(=O)N2CCc3ccccc3C2C1 (stereo not given)	inactive	
CN1C2CCC1CC(OC(=O)C(CO)c1ccccc1)C2 (stereo not given)		-6.09%
CN1C(C(=O)Nc2ccccn2)=C(O)c2ccccc2S1(=O)=O		-1.58%
CC(C)(Oc1ccc(C2CC2(Cl)Cl)cc1)C(=O)O (stereo not given)		13.2%
